The campaign covered roughly 5,500 compounds. About 2,000 (36%) were called active. Not shown: some 18% with an inconclusive outcome. Cut-off read from the data, not from the text of the source: active = normalized growth mostly below about 0.91 (no sharp cut-off); inconclusive = no clear call, values can overlap the other calls; inactive = mostly above about 0.92. The list shows a part of the results.
Assay: chemical genetic growth profiling, strain panel (AID 1159580);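 note: tested at 20 µM; growth read once vehicle control cultures reached saturation at 30 °C; 1 = growth at the plate median or of vehicle wells; lower values mean less growth of the strain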
Settings: growth OD

Measured: normalized growth

COc1c(O)cc(O)cc1O
inactive: S. cerevisiae deletion strains, locus YJR066W, strain TOR1, stronger effect = lower value 0.977 | S. cerevisiae deletion strains, locus YKL009W, strain mrt4, stronger effect = lower value 1.07 | S. cerevisiae deletion strains, locus YKL068W, stronger effect = lower value 0.995 | S. cerevisiae deletion strains, locus YKL085W, strain MDH1 (second series), stronger effect = lower value 1.02 | S. cerevisiae deletion strains, locus YKL085W, strain MDH1, stronger effect = lower value 1.02 | S. cerevisiae deletion strains, locus YKL160W, strain elf1, stronger effect = lower value 1.02 | S. cerevisiae deletion strains, locus YKR001C, strain vps1, stronger effect = lower value 1.01 | S. cerevisiae deletion strains, locus YKR026C, strain gcn3, stronger effect = lower value 0.991 | S. cerevisiae deletion strains, locus YKR091W, strain srl3, stronger effect = lower value 0.996 | S. cerevisiae deletion strains, locus YLL001W, strain dnm1, stronger effect = lower value 0.999 | S. cerevisiae deletion strains, locus YLL026W, stronger effect = lower value 0.994 | S. cerevisiae deletion strains, locus YLL041C, strain sdh2, stronger effect = lower value 0.996 | S. cerevisiae deletion strains, locus YLR027C, strain aat2, stronger effect = lower value 0.985 | S. cerevisiae deletion strains, locus YLR039C, strain RIC1, stronger effect = lower value 1.06 | S. cerevisiae deletion strains, locus YLR058C, strain SHM2, stronger effect = lower value 1.01 | S. cerevisiae deletion strains, locus YLR102C, strain apc9, stronger effect = lower value 0.987 | S. cerevisiae deletion strains, locus YLR113W, strain HOG1, stronger effect = lower value 1.03 | S. cerevisiae deletion strains, locus YLR221C, strain rsa3, stronger effect = lower value 0.992 | S. cerevisiae deletion strains, locus YLR258W, strain gsy2, stronger effect = lower value 0.997 | S. cerevisiae deletion strains, locus YLR262C, strain YPT6 (second series), stronger effect = lower value 1.02 | S. cerevisiae deletion strains, locus YLR262C, strain YPT6, stronger effect = lower value 1.08 | S. cerevisiae deletion strains, locus YLR268W, strain sec22, stronger effect = lower value 1.05 | S. cerevisiae deletion strains, locus YLR320W, strain mms22, stronger effect = lower value 0.994 | S. cerevisiae deletion strains, locus YLR330W, strain CHS5, stronger effect = lower value 1.01 | S. cerevisiae deletion strains, locus YLR342W, strain FKS1 (second series), stronger effect = lower value 1.08 | S. cerevisiae deletion strains, locus YLR342W, strain FKS1, stronger effect = lower value 0.997 | S. cerevisiae deletion strains, locus YLR357W, strain rsc2, stronger effect = lower value 0.958 | S. cerevisiae deletion strains, locus YLR370C, strain arc18, stronger effect = lower value 0.992 | S. cerevisiae deletion strains, locus YLR371W, strain rom2, stronger effect = lower value 0.984 | S. cerevisiae deletion strains, locus YLR384C, strain iki3, stronger effect = lower value 1 | S. cerevisiae deletion strains, locus YLR418C, strain cdc73, stronger effect = lower value 0.988 | S. cerevisiae deletion strains, locus YML016C, strain PPZ1, stronger effect = lower value 0.994 | S. cerevisiae deletion strains, locus YML032C, strain rad52, stronger effect = lower value 1.02 | S. cerevisiae deletion strains, locus YML120C, strain ndi1, stronger effect = lower value 1 | S. cerevisiae deletion strains, locus YML124C, strain tub3, stronger effect = lower value 0.997 | S. cerevisiae deletion strains, locus YMR058W, strain fet3, stronger effect = lower value 1.01 | S. cerevisiae deletion strains, locus YMR078C, strain ctf18, stronger effect = lower value 0.986 | S. cerevisiae deletion strains, locus YMR125W, strain sto1, stronger effect = lower value 0.992 | S. cerevisiae deletion strains, locus YMR129W, stronger effect = lower value 0.99 | S. cerevisiae deletion strains, locus YMR205C, strain PFK2, stronger effect = lower value 0.997 | S. cerevisiae deletion strains, locus YMR223W, strain ubp8, stronger effect = lower value 1.01 | S. cerevisiae deletion strains, locus YMR231W, strain pep5, stronger effect = lower value 0.967 | S. cerevisiae deletion strains, locus YMR307W, strain GAS1, stronger effect = lower value 1.08 | S. cerevisiae deletion strains, locus YNL067W, strain RPL9B, stronger effect = lower value 1 | S. cerevisiae deletion strains, locus YNL071W, strain lat1, stronger effect = lower value 1 | S. cerevisiae deletion strains, locus YNL128W, strain TEP1, stronger effect = lower value 1.04 | S. cerevisiae deletion strains, locus YNL183C, strain NPR1, stronger effect = lower value 0.988 | S. cerevisiae deletion strains, locus YNL209W, strain ssb2, stronger effect = lower value 1.02 | S. cerevisiae deletion strains, locus YNL233W, strain BNI4, stronger effect = lower value 0.99 | S. cerevisiae deletion strains, locus YNL248C, strain rpa49, stronger effect = lower value 1 | S. cerevisiae deletion strains, locus YNL250W, strain rad50, stronger effect = lower value 0.956 | S. cerevisiae deletion strains, locus YNL271C, strain bni1, stronger effect = lower value 0.994 | S. cerevisiae deletion strains, locus YNL298W, strain CLA4, stronger effect = lower value 0.998 | S. cerevisiae deletion strains, locus YNL307C, strain MCK1, stronger effect = lower value 0.998 | S. cerevisiae deletion strains, locus YNL322C, strain KRE1 (second series), stronger effect = lower value 0.987 | S. cerevisiae deletion strains, locus YNR049C, strain mso1, stronger effect = lower value 0.994 | S. cerevisiae deletion strains, locus YNR052C, strain pop2, stronger effect = lower value 0.985 | S. cerevisiae deletion strains, locus YOL012C, strain htz1 0.85 | S. cerevisiae deletion strains, locus YOL147C, strain pex11, stronger effect = lower value 1 | S. cerevisiae deletion strains, locus YOR001W, strain rrp6, stronger effect = lower value 1.01 | S. cerevisiae deletion strains, locus YOR061W, strain CKA2, stronger effect = lower value 1.01 | S. cerevisiae deletion strains, locus YOR069W, strain VPS5, stronger effect = lower value 0.986 | S. cerevisiae deletion strains, locus YOR070C, strain gyp1, stronger effect = lower value 1.02 | S. cerevisiae deletion strains, locus YOR080W, strain dia2, stronger effect = lower value 0.99 | S. cerevisiae deletion strains, locus YOR083W, strain WHI5, stronger effect = lower value 1.01 | S. cerevisiae deletion strains, locus YOR106W, strain vam3, stronger effect = lower value 1.04 | S. cerevisiae deletion strains, locus YOR136W, strain idh2, stronger effect = lower value 0.991 | S. cerevisiae deletion strains, locus YOR144C, strain elg1, stronger effect = lower value 1 | S. cerevisiae deletion strains, locus YOR184W, strain ser1, stronger effect = lower value 1.1 | S. cerevisiae deletion strains, locus YOR231W, strain MKK1, stronger effect = lower value 1.04 | S. cerevisiae deletion strains, locus YOR265W, strain rbl2, stronger effect = lower value 1.02 | S. cerevisiae deletion strains, locus YOR270C, strain vph1, stronger effect = lower value 1.04 | S. cerevisiae deletion strains, locus YOR290C, strain snf2, stronger effect = lower value 1.01 | S. cerevisiae deletion strains, locus YOR316C, strain cot1, stronger effect = lower value 0.99 | S. cerevisiae deletion strains, locus YPL051W, strain arl3, stronger effect = lower value 1 | S. cerevisiae deletion strains, locus YPL055C, strain LGE1, stronger effect = lower value 1.07 | S. cerevisiae deletion strains, locus YPL078C, strain atp4, stronger effect = lower value 1.01 | S. cerevisiae deletion strains, locus YPL106C, strain sse1, stronger effect = lower value 0.986 | S. cerevisiae deletion strains, locus YPL240C, strain hsp82, stronger effect = lower value 1 | S. cerevisiae deletion strains, locus YPL241C, strain CIN2, stronger effect = lower value 1.01 | S. cerevisiae deletion strains, locus YPL256C, strain CLN2, stronger effect = lower value 1.02 | S. cerevisiae deletion strains, locus YPR119W, strain clb2, stronger effect = lower value 0.997 | S. cerevisiae deletion strains, locus YPR141C, strain kar3, stronger effect = lower value 0.971 | S. cerevisiae deletion strains, locus YPR163C, strain tif3, stronger effect = lower value 0.997 | S. cerevisiae deletion strains, locus YPR167C, strain met16, stronger effect = lower value 0.992 | S. cerevisiae deletion strains, strain wtn01, stronger effect = lower value 1.03 | S. cerevisiae strains, strain wild type, stronger effect = lower value 1.05

From PubChem BioAssay AID1159580 (chemical genetic matrix, 2015)
